Source: PubChem
bovine MsrA act = activators of bovine methionine sulfoxide reductase A | purified bovine MsrA, absorbance read-out | activation, % at 10.6 µM | 360,000 compounds, 0.3% hits | AID 602163; in the data active = activation above about 7.5%
rCAG RNA binder = binds r(CAG) RNA repeats | 370,000 compounds, 1.3% hits | inhibition, % at 3 µM | r(CAG) RNA repeat, TO-PRO-1 dye displacement fluorescence;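 active = inhibition above the plate cutoff, the mean of all test compounds on that plate plus 3 SD, cut at about 35% in these data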;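 note: higher means more dye released from RNA so lower well fluorescence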
HGIII-sPLA2 inh = Inhibits HGIII-sPLA2 liposome hydrolysis, primary screen. QFRET BODIPY PC-A2 liposome hydrolysis, fluorescence. inhibition, % at 12.2 µM. 370,000 compounds, 0.56% hits;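 active = inhibition above mean plus 3 SD of compounds lying within the high and low control bounds, cut at about 19% in these data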
Target sequence (Q9NZ20 whole entry, looked up): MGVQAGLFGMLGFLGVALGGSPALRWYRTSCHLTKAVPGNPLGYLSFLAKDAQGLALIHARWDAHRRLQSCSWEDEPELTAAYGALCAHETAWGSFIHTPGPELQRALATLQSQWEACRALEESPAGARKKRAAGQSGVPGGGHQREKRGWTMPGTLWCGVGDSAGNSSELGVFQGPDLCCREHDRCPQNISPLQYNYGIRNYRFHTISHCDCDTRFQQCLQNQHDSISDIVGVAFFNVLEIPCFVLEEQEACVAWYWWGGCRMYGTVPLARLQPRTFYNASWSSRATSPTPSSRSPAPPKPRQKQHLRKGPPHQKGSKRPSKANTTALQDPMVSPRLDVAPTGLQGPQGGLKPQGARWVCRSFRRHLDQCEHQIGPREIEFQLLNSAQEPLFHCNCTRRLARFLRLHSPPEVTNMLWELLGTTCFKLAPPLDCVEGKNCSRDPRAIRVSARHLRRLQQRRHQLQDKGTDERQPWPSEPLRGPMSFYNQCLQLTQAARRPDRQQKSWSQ
MsrA inhibitor = inhibitors of bovine MsrA. purified bovine MsrA, absorbance read-out. inhibition, % at 15.5 µM. 360,000 compounds, 0.75% hits. AID 651718; in the data active = inhibition above about 4.5%
A number is an active result; – = inactive; · = no result given. This is a sample that favours compounds with a hit; in the whole collection about 2.8% have one here.

SMILES	bovine MsrA act	rCAG RNA binder	HGIII-sPLA2 inh	MsrA inhibitor
Cc1ccc(S(=O)(=O)OCC(=O)Nc2ccc(C(=O)O)c(O)c2)cc1	–	40.0	–	–
CCOc1ccc(-n2c(C)cc(/C=C3/C(=N)N4C(=NC3=O)SN=C4S(C)(=O)=O)c2C)cc1	–	–	–	–
CCOc1cccc2cc(C(=O)NCc3ccc(OC)cc3)c(=N)oc12	–	–	–	–
O=C(N/N=C/c1ccc(N2CCOCC2)cc1)c1cccs1	–	–	–	4.6
O=Cc1ccccc1OCCN1CCCC1=O	–	–	–	–
Cc1cccc(Nc2nnc(SC/C(O)=C(\C#N)c3nc4ccccc4[nH]3)s2)c1	–	–	–	–
CS(=O)(=O)Nc1ccc(C(=O)Nc2ccc(S(=O)(=O)Nc3nccs3)cc2)cc1	–	–	–	–
Cc1cccc(CSC(Nc2ccc(F)cc2)=C(C#N)C#N)c1	–	40	–	–
COc1ccc([C@H]2CC(=O)C=C(/C=C/c3ccccc3)C2)cc1OC	–	–	–	4.6
O=C(O)c1ccc(N=N/C(=N\Nc2ccc(C(=O)O)cc2)c2ccccc2)cc1	–	76.5	–	–
Cc1cccc(NC(=O)c2sc3nc(N)c(C#N)cc3c2N)c1	–	–	–	4.6
Cc1ccc(/C=C2/C(=O)ON=C2c2ccccc2)o1	–	39	–	–
CN(C)c1ccc(C=NCCC2(c3ccccc3)CCOC(C)(C)C2)cc1 (configuration not stated)	–	–	–	–
Cc1cccc(OCCCC(=O)Nc2ccc(S(=O)(=O)Nc3onc(C)c3C)cc2)c1	–	48	–	–
Cc1ccc(C(=O)N/C(=C\c2ccc3c(c2)OCO3)C(=O)Nc2ccc(C(=O)O)cc2)cc1	–	–	–	4.6
COc1ccc(-c2cccc(NS(=O)(=O)c3cc([N+](=O)[O-])ccc3C)c2)nn1	–	–	–	–
Cc1ccc(N(C(=O)C(F)(F)F)C(C(=O)NC2CCCCC2)c2cccs2)cc1C (configuration not stated)	–	–	–	–
COc1ccc(Cl)cc1NC(=O)N1CCN(S(C)(=O)=O)CC1	–	–	–	–
COc1cc2cc3c(N)c(C(=O)NCc4ccco4)sc3nc2cc1OC	–	·	·	·
C=CC[n+]1cccc(-c2cc3ccc(C)cc3[nH]2)c1	–	–	–	–
CC1CCCN(c2nc3nonc3nc2N2CCCC(C)C2)C1 (configuration not stated)	–	–	–	4.6
CC(Oc1ccc(Br)cc1Br)C(=O)Nc1cccnc1Cl (configuration not stated)	–	–	–	–
Cc1cccc(NC(=O)CSc2nc(-c3ccccc3)c(C#N)c(=O)[nH]2)c1C	–	–	–	–
CCN(CC)c1ccc(C2N(C(=O)N3CCOCC3)CCN2S(=O)(=O)c2ccc(C)cc2)cc1 (configuration not stated)	–	–	–	4.6
CCOC(=O)Nc1ccc2c(COC(=O)C(NS(=O)(=O)c3ccc(Cl)cc3)C(C)O)cc(=O)oc2c1 (configuration not stated)	–	–	–	4.6
SMILES	bovine MsrA act	rCAG RNA binder	HGIII-sPLA2 inh	MsrA inhibitor
Cn1c(=O)c2[nH]c(CNc3ccc(C(=O)O)cc3)nc2n(C)c1=O	–	–	–	–
CCN(CC(=O)Nc1ccc([N+](=O)[O-])cc1OC)c1ccccc1	–	–	–	4.8
CCOC(=O)C1=CC[C@@H](c2ccc(F)cc2)N(S(=O)(=O)c2ccc(C)cc2)[C@H]1c1ccccc1	–	–	–	–
COc1ccc(CNC(=O)c2cc(-c3ccco3)on2)cc1	21.9	–	–	–
COc1ccc(C2=Nn3c(nnc3-c3ccccc3)SC2)cc1OC	–	–	–	–
Cc1ccc(NS(=O)(=O)c2ccc(NC(=O)c3cccs3)cc2)cc1	8.2	–	–	–
O=S1(=O)CC2c3ccc(F)cc3CN2CN1Cc1ccccc1 (configuration not stated)	·	–	–	·
COc1cccc(OC)c1C(=O)Nn1c(C2CCC2)nc2ccccc2c1=O	9.4	–	–	–
CC1(CC(=O)N/N=C/c2ccc(-c3ccc(C(=O)O)cc3)o2)OCCO1	–	–	–	9.0
CCCC(=O)Nc1ccc(C(=O)NCc2ccccn2)cc1	–	–	–	–
COc1cccc(CN(C)C(=O)Cc2c[nH]c3ccccc23)c1	–	–	–	–
CCCC(=O)NC(c1cccc([N+](=O)[O-])c1)c1ccc2cccnc2c1O (configuration not stated)	–	–	22.0	–
COc1ccc(NC(=O)[C@@]2(CC(=O)O)CC(/C=C/c3ccccc3)=NO2)cc1	–	–	–	–
COc1cc(NC(=O)COc2cc(C)cc3oc(=O)c(C)c(C)c23)cc(OC)c1OC	–	–	–	–
O=C(O)COc1ccc(/C=N/NC(=O)c2ccccc2Br)cc1	–	·	·	·
Cc1nc(-c2ccc([N+](=O)[O-])cc2)sc1C(=O)O	–	–	–	4.6
